Results from PubChem BioAssay (NCI).
This is part of a sample that, as a whole, favours compounds with a hit. Of some 83,000 tested, about 20% had one in any assay.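 Percent growth is the endpoint: 0 to 100 indicates growth inhibition (40 means 60% inhibition), 0 means no net growth, and negative values indicate cell death.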 Values without a mark were called inactive. Calls of active or inactive are those of the source. Rule for the calls: active = growth percent below 10; inactive = the rest.

Legend:
Assay in all cases: NCI-60 one-dose screen, 48 h (100 = growth as untreated, 0 = no growth, -100 = all killed)
Conditions in all cases: 10 µM unless noted
[1] = system: NCI-H23 lung
[2] = system: NCI-H226 lung
[3] = system: NCI-H322M lung
[4] = system: HOP-62 NSCLC
[5] = system: NCI-H460 lung
[6] = system: HOP-92 NSCLC
[7] = system: NCI-H522 lung
[8] = system: A549/ATCC NSCLC
[9] = system: 786-0 renal
[10] = system: COLO 205 colon
[11] = system: DU-145 prostate
[12] = system: K-562 leukemia
[13] = system: MDA-MB-231 breast
[14] = system: RXF 393 renal
[15] = system: SF-268 CNS
[16] = system: SF-295 CNS
[17] = system: SF-539 CNS
[18] = system: UACC-257 melanoma
[19] = system: M14 melanoma
[20] = system: MALME-3M melanoma

| SMILES | growth [1] | growth [2] | growth [3] | growth [4] | growth [5] | growth [6] | growth [7] | growth [8] | growth [9] | growth [10] | growth [11] | growth [12] | growth [13] | growth [14] | growth [15] [%] | growth [16] [%] | growth [17] | growth [18] | growth [19] | growth [20] [%] |
| --- | --- | --- | --- | --- | --- | --- | --- | --- | --- | --- | --- | --- | --- | --- | --- | --- | --- | --- | --- | --- |
| CC1=CC(=O)N(c2cccc3c(N4C(=O)C=C(C)C4=O)cccc23)C1=O | 79.4% | 100% | 102% | 100% | 113% | 78.6% | -74.6% (active) | 96.5% | 96.3% | -45.6% (active) | 72.3% | 6.92% (active) | 107% | -10.7% (active) | 106 | 121 | 32.7% | 82.4% | 96.2% |  |
| COc1ccc2[nH]cc(-c3nc(-c4c[nH]c5ncccc45)cs3)c2c1 | 48.3% | 53.2% | 44.5% | 53.5% | 21.8% | 25.9% | 31.3% | 22.4% | 16.2% | -10.2% (active) | 47.1% | 18.3% | 39.1% | 1.36% (active) | 58.8 | 10.6 | 25.2% | -57% (active) | 16.1% |  |
| Cn1cc(-c2csc(-c3cn(C(=O)OC(C)(C)C)c4ccccc34)n2)c2cccnc21 | 70.4% | 91.4% | 103% | 73.7% | 60.7% | 57.1% | -8.18% (active) | 52.9% | 76.6% | 64.8% | 92.7% | 23.3% | 65.4% | 80.1% | 81.6 | 48.2 | 71.4% | 82.9% | 54.8% |  |
| CN(C)c1ccc(C(=O)c2ccc(N(C)C)c(N)c2)cc1N | 40% | 75.6% | 49.3% | 53% | 13.5% | 91% | 49.2% | 56% | 42.4% | 21.3% | 6.99% (active) | 21.4% | 55.8% |  | 43.6 | 21.9 | 3.19% (active) | 77.3% | 13% | 34.2 |
| N#CC1C(=N)Cc2ccccc2-c2ccccc21 (configuration not stated) | 57.1% | 77.8% | 78.5% | 57.6% | 27% | 49.6% | 8.86% (active) | 42.1% | 65.6% | 51.4% | 75.8% | 16% | 57.2% | 58.4% | 61 | 49 | 63.4% | 51.5% | 16.2% |  |
| Cn1cc(-c2nc(-c3cn(C)c4ncccc34)cs2)c2ccccc21 | 43.6% | 66.9% | 58.5% | 36.1% | 16.7% | 75.3% | -1.88% (active) | 38.8% | 39.3% | 32.8% | 58.9% | 12.6% | 48.6% | 35.5% | 45.4 | 20.7 | 27.6% | 60.6% | 8.62% (active) |  |
| Oc1cccc2oc(=S)[nH]c12 | 104% | 106% | 128% | 104% | 116% | 102% | 101% | 107% | 106% | 117% | 118% | 118% | 99.1% | 112% | 111 | 118 | 88.8% | 114% | 111% |  |
| CC1c2ccccc2N(S(=O)(=O)c2ccccc2)C1C (configuration not stated) | 89.4% | 88.4% | 102% | 95.4% | 115% | 86.8% | 76.9% | 92% | 102% | 97.6% | 102% | 34.1% | 91.2% | 88% | 102 | 94.9 | 104% | 93.6% |  |  |
| O=C(/C=C\c1ccc2c(c1)OCO2)/C=C/c1ccc2c(c1)OCO2 | 84.8% | 67.7% | 99.2% | 91.4% | 99.1% | 87.8% | 97.4% | 92.9% | 64.6% | 110% | 90.7% | 4.27% (active) |  | 85% | 93.3 | 89.7 | 26.2% | 98.2% | 40% | 98.2 |
| Cc1nn2c(-c3nc4cc(Cl)c(Cl)cc4[nH]3)c(-c3ccc(F)cc3)nc2s1 | 55.8% | 4.31% (active) | -20% (active) | -36.8% (active) | -13.4% (active) | -7.53% (active) | 65.2% | 5.51% (active) | -79.5% (active) | 17.7% | 52.8% | 68% | -12.9% (active) | -5.06% (active) | 28 |  | 6.21% (active) | -21% (active) |  |  |
| Cc1ccc(C)c2c1CCC2C(C)C (configuration not stated) | 91.9% | 98.6% | 97.9% | 101% | 105% | 93.6% | 94.8% |  | 98.7% | 104% | 103% | 90.4% | 99.6% | 112% | 96.8 | 102 | 97.5% | 89.6% | 95% | 101 |
| O=c1[nH]c(=S)[nH]c2nc[nH]c12 | 88.6% | 99.8% | 118% | 86.9% | 112% | 108% | 100% |  | 91.6% | 123% | 107% | 89.2% | 109% | 79.5% | 97.9 | 106 | 105% | 96.6% | 90.7% | 112 |
| COc1cnc2c(c1)C(=O)c1c-2n(CCCN2CCN(CCO)CC2)c(=O)c2cc([N+](=O)[O-])ccc12 | -40.2% (active) | 64% | -20.4% (active) | 39.8% | -75.7% (active) | 76.9% | 38.3% | -88.9% (active) | -85.4% (active) | 62% | 43.3% | -26.6% (active) | -35.8% (active) | 74.3% | 31 | 29.2 | 57.5% |  | 18.2% |  |
| Brc1cnc2[nH]cc(-c3nnc(-c4ccccc4)o3)c2c1 | 78.5% | 66.4% | 77.5% | 85.2% | 80.9% | 74.7% | 76.7% |  | 73.6% | 82.9% | 57.9% | 73.3% | 63% | 26.8% | 81.2 | 85.8 | 89.6% | 112% | 76.6% | 78.9 |
| COC(=O)[C@]12CC[C@@H](C)[C@H](C)[C@@H]1C1=CC(=O)[C@@H]3[C@@]4(C)C[C@@H](OC(C)=O)[C@H](OC(C)=O)[C@@](C)(COC(C)=O)[C@@H]4C(=O)C[C@@]3(C)[C@]1(C)CC2 | 45.4% | 41.8% | 82.6% | 58.2% | 32.4% | 18.1% | 47.6% | 42.5% | 68.5% | 39.5% | 73% |  | 41.6% | 64.5% | 73.8 | 51.6 | 72.3% |  | 29.5% | 44.6 |
| O=S(=O)(NCCNc1cc(-c2cn(-c3ccccc3)nc2-c2cccc(O)c2)ccn1)c1ccc(C(F)(F)F)cc1 | 41.8% | 57.8% | 75.3% | -60% (active) | 42.3% | 38.4% | 55.7% |  | 35.8% | -21.4% (active) | 71.8% | 7.03% (active) | 5.29% (active) | 40.5% | 50 | 38.6 | 60.1% |  | 32.1% | 60.2 |
| Cn1cc(-c2csc(-c3cn(CCN)c4ccccc34)n2)c2cccnc21 | 59.3% | 66.4% | 70.9% | 40.1% | 24.8% | 37.6% | 65.8% |  | 46.7% | 20.7% | 75.6% | -44.3% (active) | 45.7% | 70.9% | 64.4 | 58.6 | 47.9% | 78.1% | 43.4% | 68.2 |
